Among the data in PubChem BioAssay (EPA / NIEHS) are outcome and AC50 values, retold here.

Common to all, as to conditions: mRNA level, 48 h; actives raise or lower the signal
Read-out in one test: CYP4A11 (gene 1579)
The test is described as follows: LTEA_HepaRG_CYP4A11: Life Technologies and Expression Analysis (LTEA) Assay for CYP4A11 using HepaRG (AID 2283486). The essentials:
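Differentiated HepaRG cells, 48 h after plating, exposed in duplicate for 48 h to 8 half-log concentrations up to 100 uM in 0.5% DMSO in serum-free induction medium. CYP4A11 mRNA measured by TaqMan qRT-PCR, normalized to ACTB, GAPDH and POLR2A.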

Read-out in test [1]: Cytochrome P450 3A4 (Homo sapiens) (UniProt P08684)
The experiment in a line: LTEA_HepaRG_CYP3A4: Life Technologies and Expression Analysis (LTEA) Assay for CYP3A4 using HepaRG (AID 2283487). An outline of the steps:
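Differentiated HepaRG cells, plated 48 h, then dosed 48 h in serum-free induction medium with 0.5% DMSO, 8 half-log concentrations up to 100 uM, duplicate. CYP3A4 mRNA by qRT-PCR, normalized to ACTB/GAPDH/POLR2A; bidirectional fit versus DMSO.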

Read-out in test [2]: DNA damage-inducible transcript 3 (DDIT3), DDIT3 (gene 1649)
The test is described as follows: LTEA_HepaRG_DDIT3: Life Technologies and Expression Analysis (LTEA) Assay for DNA damage-inducible transcript 3 (DDIT3) using HepaRG (AID 2283488). The essentials:
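DDIT3 transcript was quantified by qRT-PCR with ACTB/GAPDH/POLR2A normalization after 48 h chemical treatment of differentiated HepaRG cells in 0.5% DMSO. Dosing was eight-point, half-log, top 100 uM, duplicate wells. Curves fitted bidirectionally versus DMSO.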

Read-out in test [3]: Pro-epidermal growth factor (Homo sapiens) (UniProt P01133)
The experiment in a line: LTEA_HepaRG_EGF: Life Technologies and Expression Analysis (LTEA) Assay for Epidermal growth factor (EGF) using HepaRG (AID 2283489). An outline of the steps:
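HepaRG cells (~100,000/well, 48 h pre-culture) exposed in duplicate for 48 h in serum-free induction medium to 8 half-log concentrations up to 100 uM in 0.5% DMSO. EGF mRNA by qRT-PCR, normalized to ACTB/GAPDH/POLR2A; bidirectional fit versus DMSO.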

Read-out in test [4]: Early growth response protein 1 (EGR1) transcription factor, EGR1 (gene 1958)
The experiment in a line: LTEA_HepaRG_EGR1: Life Technologies and Expression Analysis (LTEA) Assay for Early growth response protein 1 (EGR1) transcription factor using HepaRG (AID 2283490). An outline of the steps:
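EGR1 transcript levels quantified by qRT-PCR (Fluidigm arrays) against three housekeeping genes after 48 h chemical exposure of HepaRG cells. Eight-point half-log series topping at 100 uM, 0.5% DMSO vehicle, analyzed for gain or loss.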

Read-out in test [5]: Ezrin (EZR), EZR (gene 7430)
The experiment in a line: LTEA_HepaRG_EZR: Life Technologies and Expression Analysis (LTEA) Assay for Ezrin (EZR) using HepaRG (AID 2283491). The essentials: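 EZR transcript levels came from Fluidigm qRT-PCR and were normalized to three housekeeping genes after 48 h chemical exposure of HepaRG cells. Dosing used an 8-point half-log series with a 100 uM top concentration in 0.5% DMSO, tested in duplicate; both directions were fitted versus vehicle.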

Read-out in test [6]: Cytochrome P450 3A7 (Homo sapiens) (UniProt P24462)
The test is described as follows: LTEA_HepaRG_CYP3A7: Life Technologies and Expression Analysis (LTEA) Assay for CYP3A7 using HepaRG (AID 2283492). An outline of the steps:
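Differentiated HepaRG cells in serum-free induction medium exposed 48 h in duplicate to 8-point half-log series from 100 uM top in 0.5% DMSO. CYP3A7 mRNA by qRT-PCR, normalized to ACTB/GAPDH/POLR2A, bidirectional fit versus DMSO.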

Read-out in a further test: CYP3A5 (gene 1577)
The test is described as follows: LTEA_HepaRG_CYP3A5: Life Technologies and Expression Analysis (LTEA) Assay for CYP3A5 using HepaRG (AID 2283493). The essentials:
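mRNA levels were quantified by qRT-PCR on Fluidigm arrays and normalized to three housekeeping genes. Differentiated HepaRG cells received 48 h exposure (top 100 uM, half-log steps, 0.5% DMSO vehicle, duplicate); bidirectional fitting versus DMSO.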

Read-out in test [7]: Fatty Acid-Binding Protein 1 (FABP1), FABP1 (gene 2168)
The test is described as follows: LTEA_HepaRG_FABP1: Life Technologies and Expression Analysis (LTEA) Assay for Fatty Acid-Binding Protein 1 (FABP1) using HepaRG (AID 2283494). An outline of the steps: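 FABP1 expression by TaqMan qRT-PCR, normalised to three housekeeping genes, in HepaRG cells after 48 h chemical treatment. Eight-point half-log series topping at 100 uM in 0.5% DMSO, duplicates; gain or loss fitted relative to vehicle.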

Read-out in test [8]: Cytochrome P450 4A22 (Homo sapiens) (UniProt Q5TCH4)
The experiment in a line: LTEA_HepaRG_CYP4A22: Life Technologies and Expression Analysis (LTEA) Assay for Cytochrome P450 4A22 (CYP4A22) using HepaRG (AID 2283495). An outline of the steps:
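Differentiated HepaRG cells in serum-free induction medium exposed 48 h in duplicate to eight half-log concentrations up to 100 uM in 0.5% DMSO. CYP4A22 mRNA quantified by TaqMan qRT-PCR, normalized to ACTB, GAPDH and POLR2A; bidirectional fit versus DMSO.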

Calls of active or inactive are those of the source. Rule for the calls: active = hit-call score of the fitted dose curve at least 0.9, where 1 is the maximum; inactive = score below 0.9.

Sequence of Cytochrome P450 3A7 (Homo sapiens) (P24462 whole entry, looked up): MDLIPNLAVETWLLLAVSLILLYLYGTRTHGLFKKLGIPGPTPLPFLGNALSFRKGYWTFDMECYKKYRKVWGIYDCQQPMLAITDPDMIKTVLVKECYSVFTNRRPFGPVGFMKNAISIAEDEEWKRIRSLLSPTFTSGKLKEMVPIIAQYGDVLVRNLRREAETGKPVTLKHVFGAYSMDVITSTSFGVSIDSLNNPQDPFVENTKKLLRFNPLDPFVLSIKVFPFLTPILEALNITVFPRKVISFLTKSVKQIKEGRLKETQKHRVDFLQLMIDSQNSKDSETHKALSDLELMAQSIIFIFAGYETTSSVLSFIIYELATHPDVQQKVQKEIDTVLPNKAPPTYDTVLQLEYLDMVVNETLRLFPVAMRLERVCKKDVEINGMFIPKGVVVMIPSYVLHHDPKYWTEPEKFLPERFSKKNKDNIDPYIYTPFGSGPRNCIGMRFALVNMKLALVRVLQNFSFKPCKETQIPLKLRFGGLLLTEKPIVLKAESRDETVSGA
Sequence of Cytochrome P450 3A4 (Homo sapiens) (P08684 whole entry, looked up): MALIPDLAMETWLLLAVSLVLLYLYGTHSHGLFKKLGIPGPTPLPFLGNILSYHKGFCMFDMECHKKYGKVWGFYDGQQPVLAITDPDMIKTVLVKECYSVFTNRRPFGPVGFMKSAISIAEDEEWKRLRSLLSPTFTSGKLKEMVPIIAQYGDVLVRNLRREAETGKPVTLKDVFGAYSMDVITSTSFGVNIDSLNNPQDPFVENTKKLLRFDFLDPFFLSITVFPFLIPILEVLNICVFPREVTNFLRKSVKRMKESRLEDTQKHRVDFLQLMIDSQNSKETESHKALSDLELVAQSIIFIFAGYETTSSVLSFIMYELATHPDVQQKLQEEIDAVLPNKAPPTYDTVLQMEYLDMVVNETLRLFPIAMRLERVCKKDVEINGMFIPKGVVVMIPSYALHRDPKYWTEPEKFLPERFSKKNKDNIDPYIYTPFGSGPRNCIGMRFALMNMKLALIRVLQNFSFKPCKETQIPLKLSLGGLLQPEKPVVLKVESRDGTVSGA

On to `O=C(O)CCCCC(=O)O`, for which the result (in the test with CYP4A11 (gene 1579); in [1]; in [2]; in test [3]; in [4]; in [5]) was inactive. In addition, the call (in [6]; with CYP3A5 (gene 1577); in test [7]; in test [8]) was inactive.

Consider `Cc1cc(=O)[nH]c(=S)[nH]1`, for which the result (in the test with CYP4A11 (gene 1579); in test [1]; in [2]; in test [3]; in test [4]; in test [5]) was inactive. Moreover, the compound was called inactive (in [6]; with CYP3A5 (gene 1577); in test [7]; in test [8]).

For `CCCCCCCCCCCCCCCC`, the call (in the test with CYP4A11 (gene 1579); in [1]; in test [2]; in [3]; in test [4]; in test [5]) was inactive. Also, the compound was classed as inactive (in test [6]; with CYP3A5 (gene 1577); in test [7]).

For `CCCCCCCCCCC`, the compound was called inactive (in the test with CYP4A11 (gene 1579); in test [1]; in [2]; in [3]; in [4]; in [5]). The result (in test [6]; with CYP3A5 (gene 1577); in test [7]; in test [8]) was inactive.

As to `CCCc1cc(=O)[nH]c(=S)[nH]1`, the compound was classed as inactive (with CYP4A11 (gene 1579); in test [1]; in [2]; in test [3]; in test [4]; in test [5]). In addition, the outcome (in [6]; in the test with CYP3A5 (gene 1577); in [7]; in test [8]) was inactive.

As a reminder, the AC50 is the concentration at which the activity in the assay is half-maximal. As for `Oc1ccc2ccccc2c1N=Nc1ccccc1`, the AC50 with CYP4A11 (gene 1579) is 27.1 µM (active); in test [1] it was 1.81 µM (active); in test [4] it was 3.53 µM (active); in test [6] it was 2.19 µM (active); in the test with CYP3A5 (gene 1577), 8.1 µM (active); in test [7], 16.2 µM (active). Moreover, the outcome in test [2], in test [3], in test [5] and in [8] was inactive.

For the compound `Cc1c(C(=O)O)c(O)cc2c1C(=O)c1c(O)c([C@@H]3O[C@H](CO)[C@@H](O)[C@H](O)[C@H]3O)c(O)c(O)c1C2=O`, the compound was called inactive (with CYP4A11 (gene 1579); in [1]; in [2]; in test [3]; in test [4]; in test [5]). The call (in test [6]; in the test with CYP3A5 (gene 1577); in test [7]; in test [8]) was inactive.

For the compound `COCCOC[C@H](CC1(C(=O)NC2CCC(C(=O)O)CC2)CCCC1)C(=O)Oc1ccc2c(c1)CCC2` (some centres not stated), the result (with CYP4A11 (gene 1579); in test [1]; in [2]; in test [3]; in test [4]; in [5]) was inactive. Also, the result (in [6]; with CYP3A5 (gene 1577); in test [7]; in test [8]) was inactive.

Take `Cc1nc(C)nc(N2C[C@@H](C)N(c3ccnc([C@@H](C)O)n3)[C@@H](C)C2)n1`: the figures for the AC50 (with CYP4A11 (gene 1579); in test [6]; in test [8]) were 9.39 µM (active), 13.8 µM (active) and 0.682 µM (active), respectively. Further, the outcome (in test [1]; in [2]; in [3]; in [4]; in test [5]; in the test with CYP3A5 (gene 1577)) was inactive. Further, the compound was called inactive in test [7].

With `CC1(C)NC(=O)NC1=O`, the outcome (in the test with CYP4A11 (gene 1579); in test [1]; in test [2]; in [3]; in [4]; in test [5]) was inactive. Further, the call (in [6]; with CYP3A5 (gene 1577); in test [7]; in test [8]) was inactive.

For the compound `Cc1cccc([N+](=O)[O-])c1C`, the call (with CYP4A11 (gene 1579); in test [1]; in test [2]; in test [3]; in test [4]; in [5]) was inactive. In addition, the call (in test [6]; with CYP3A5 (gene 1577); in test [7]) was inactive.

For the compound `CN1CCN(Cc2cc(-c3ccc4[nH]c(=O)oc4c3)co2)[C@@H](c2ccc(F)cc2)C1`, the AC50 is 78.5 µM (active) with CYP4A11 (gene 1579), 11.5 µM (active) in test [6] and 50 µM (active) in test [8]. In addition, the result (in test [1]; in test [2]; in test [3]; in test [4]; in [5]; with CYP3A5 (gene 1577)) was inactive. The compound was classed as inactive in test [7].

Take `Cc1ccc(Cl)cc1`: the outcome (with CYP4A11 (gene 1579); in [1]; in test [2]; in [3]; in test [4]; in [5]) was inactive. The compound was classed as inactive (in test [6]; with CYP3A5 (gene 1577); in [7]; in [8]).

Regarding `Cc1ccc(N(C)C)cc1`, the result (with CYP4A11 (gene 1579); in test [1]; in [2]; in [3]; in [4]; in [5]) was inactive. The compound was classed as inactive (in test [6]; in the test with CYP3A5 (gene 1577); in test [7]; in test [8]).

`CCOc1ccc2c(c1)C(C)=CC(C)(C)N2`: the result (with CYP4A11 (gene 1579); in test [2]; in test [3]; in test [4]; in test [5]; with CYP3A5 (gene 1577)) was inactive. Also, the compound was classed as inactive in [8]. The AC50 in [1] was 1.73 µM (active); in test [6] it was 1.12 µM (active); in test [7], 50 µM (active).

Take `Cc1cccc(Nc2cc(Cl)nc(SCC(=O)O)n2)c1C`: the AC50 was 4.63 µM (active) with CYP4A11 (gene 1579), 16.7 µM (active) in [7] and 16.7 µM (active) in [8]. In addition, the compound was classed as inactive (in test [2]; in test [3]; in [4]; in [5]; with CYP3A5 (gene 1577)).

In the case of `CNCc1cc(F)ccc1Oc1ccc(Cl)c(Cl)c1`, the AC50 with CYP4A11 (gene 1579) is 75.5 µM (active); in test [2] it was 77 µM (active); in [3] it was 79.4 µM (active); in test [4], 83 µM (active); in [6], 77.5 µM (active). Also, the call (in test [5]; in the test with CYP3A5 (gene 1577)) was inactive.

Take `FC(F)(F)C(F)(F)C(F)(F)C(F)(F)C(F)(F)C(F)(F)CCI`: the compound was classed as inactive (with CYP4A11 (gene 1579); in test [1]; in test [2]; in test [3]; in test [4]; in [5]). In addition, the compound was called inactive (in test [6]; with CYP3A5 (gene 1577); in test [8]).

As for `CC(CO)OC(C)CO` (configuration not stated) (tested in a mixture with another compound), the compound was called inactive (with CYP4A11 (gene 1579); in [1]; in test [2]; in test [3]; in test [4]; in [5]). Moreover, the result (in test [6]; with CYP3A5 (gene 1577); in test [8]) was inactive.

With `CCCCC(CC)COC(=O)CC(C(=O)OCC(CC)CCCC)S(=O)(=O)O` (configuration not stated), the outcome (in the test with CYP4A11 (gene 1579); in test [3]; in [5]) was inactive. Also, the AC50 in [2] is 71.9 µM (active); in [4], 85.5 µM (active); with CYP3A5 (gene 1577), 82.9 µM (active).
